Among all 2,300 compounds or so, about 1,200 (52%) were called active. Not shown: some 34% with an inconclusive outcome. Calls come from the whole dose curve; as a rule, active = well fitted inhibition curve with a large enough effect; inconclusive = small, poorly fitted or top-dose-only effect, or effect the other way; inactive = no such curve, though single readings can be large or run the other way. The set was probably picked from earlier hits. This is one part of the list.
Experiment: Confirmation screen for delayed death inhibitors of the malarial parasite plastid, 48 hour incubation; note: nearly all actives have a fitted effect of over 65% in size
Settings: P. falciparum-infected erythrocytes, luciferase growth; series mostly up to 28.7 µM
Outline: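 Single-generation (48 h, 37 C) exposure of integrated firefly luciferase-reporter P. falciparum in red cells, 0.1% parasitemia at 2% hematocrit, Albumax-supplemented RPMI. Falling luciferase signal marks parasite growth inhibition.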
Potency is the fitted concentration of half-maximal effect.

SMILES	Potency
COc1ccc(C)cc1-n1c(SCC(=O)Nc2cc(C)on2)nc2sc(C)c(C)c2c1=O	2.51 µM (active)
O=C(NCc1ccccc1)C1=C[C@@H](c2coc3ccccc3c2=O)C[C@@H](OCc2ccc(CO)cc2)O1	10 µM (active)
CSc1ccc(/C=C/C(=O)c2ccc(NC(=O)C(C)C)cc2)cc1	15.8 µM (active)
Cc1cc(C)n(-c2ccc(C(=O)Nc3ccc(S(=O)(=O)NCc4ccco4)cc3)cc2)n1	10 µM (active)
Cc1ccc(Cl)cc1N1CCN(c2cccc[n+]2C)CC1	3.16 µM (active)
CSc1nnc(C)c(=O)[nH]1	inactive
O=C(CN1C2=NCCCN2c2ccccc21)c1ccc2c(c1)OCO2	11.2 µM (active)
COc1cc(C(=O)Nc2ccc(S(=O)(=O)Nc3cc(C)on3)cc2)cc(OC)c1OC	inactive
COc1cccc(CN(C)Cc2cc(=O)oc3c(C)c(C)ccc23)c1	inactive
CC1=NCCN1CCNC(=O)Nc1ccc(F)cc1	inactive
COc1ccc(C#Cc2ccc3c(=O)c4ccccc4n(C)c3c2)cc1	10 µM (active)
COc1ccc(C)cc1NC(=O)CSCc1ccccc1C	12.6 µM (active)
Cc1c(C#N)c(NC(=O)CCl)n(Cc2ccccc2)c1C	7.08 µM (active)
O=C(Nc1ccccc1SCC1CSc2nc3ccccc3c(=O)n21)c1cccc(Cl)c1 (configuration not stated)	11.2 µM (active)
CC[N+](CC)(CC)CCCCOc1ccc2c(c1)C(=O)c1cc(OCCCC[N+](CC)(CC)CC)ccc1-2	0.0398 µM (active)
CCOC(=O)c1ccc(Nc2nc(=O)c3cccnc3s2)cc1	inactive
CO[C@@H]1[C@@H](OC2OC(C)C(OC3CC(C)(O)C(OC(=O)CC(C)C)C(C)O3)C(N(C)C)C2O)[C@@H](CC=O)C[C@@H](C)C(=O)/C=C\C2O[C@H]2C[C@@H](C)OC(=O)C[C@H]1OC(C)=O (some centres not stated)	7.08 µM (active)
O=[N+]([O-])/C=C\c1ccc(N2CCCC2)c(F)c1	inactive
CC(C)C[C@@H](CN=[N+]=[N-])N1CCN(C)CCC1=O	inactive
Nc1nonc1-n1nnc(C(=O)N/N=C/c2ccc(Cl)cc2)c1-c1ccc2c(c1)OCO2	0.0562 µM (active)
COc1ccc(CNC(=O)C[C@H]2C(=O)N(C3CCCCC3)C[C@@H]2Cc2ccccc2)cc1	11.2 µM (active)
Cc1cc(C)cc(-n2c3nc4ccccc4nc3c3c(=O)n(Cc4ccco4)cnc32)c1	12.6 µM (active)

SMILES	Potency
Cc1nn(Cc2ccccc2Cl)c(C)c1C(=O)Nc1nnc(C2CC2)s1	11.2 µM (active)
Cc1cccc2c1NC(=O)/C2=C\C(=O)c1cccs1	inactive
COc1cc(/C=C(/C#N)C(=O)NCc2ccccc2)cc(OC)c1OC	14.1 µM (active)
O=c1cc(CSc2nc(NCc3ccccc3)c3ccccc3n2)nc2ccc(Cl)cn12	5.01 µM (active)
CCN(CC)S(=O)(=O)c1cccc(NC(=O)c2cc(-c3cccs3)nn2-c2ccccc2)c1	11.2 µM (active)
CCOC(=O)c1c(C)nc(C)c(C(=O)OCC)c1-c1ccc(Br)cc1	12.6 µM (active)
C[C@@H]1[C@H](O)C[C@@]23COC(=O)C2=CCCC3[C@@]1(C)CCC1COC(=O)C1 (some centres not stated)	inactive
COc1cccc(Nc2ccc(N3CCCCC3)cc2)c1OC	6.31 µM (active)
COc1ccc(S(=O)(=O)N(C)c2ccc(C(=O)Nc3cccnc3)cc2)cc1OC	14.1 µM (active)
COc1ccc(C2c3c(ncn(CCCN4CCOCC4)c3=N)Oc3ccc4ccccc4c32)cc1OC (configuration not stated)	5.01 µM (active)
CN(C)c1ccc(S(=O)(=O)N2CCCCC2)cc1NC(=O)C1=NN(c2ccccc2)C(=O)CC1	8.91 µM (active)
O=C(NCc1ccc2[nH]c3c(c2c1)CCCC3)c1ccc(S(=O)(=O)N2CCCC2)cc1	15.8 µM (active)
COc1cc(/C=C(/C(=O)c2cccs2)c2nc3ccccc3[nH]2)ccc1O	8.91 µM (active)
Cc1ccc(C(=O)NCCn2ccc3ccccc32)cc1[N+](=O)[O-]	inactive
N=C1S/C(=C\c2ccco2)C(=O)N1c1nccs1	14.1 µM (active)
COc1ccccc1N1CCN(C(=O)c2noc(C(C)C)c2[N+](=O)[O-])CC1	10 µM (active)
CCCCN1/C(=C/c2cccc[n+]2C)Sc2cc(NC(C)=O)ccc21	3.16 µM (active)
COc1ccc(N(CC(=O)NCCSCc2ccc(C)cc2)S(=O)(=O)c2ccccc2)cc1	12.6 µM (active)
O=C(O)CCCN1C(=O)/C(=C\C(Cl)=C\c2ccccc2)SC1=S	14.1 µM (active)
COc1cc(/C=C2/CCC/C(=C\c3cc(O)c(OC)c(Cl)c3)C2=O)cc(Cl)c1O	11.2 µM (active)
COc1ccccc1Nc1nnc(SCC(=O)Nc2nc(-c3ccc(F)cc3)cs2)s1	11.2 µM (active)
CN(C)S(=O)(=O)c1ccc(Cl)c(NC(=O)CN2C(=O)NC(C)(C3CC3)C2=O)c1 (configuration not stated)	14.1 µM (active)

SMILES	Potency
CC(NC(=O)c1ccc([N+](=O)[O-])o1)C12CC3CC(CC(C3)C1)C2 (configuration not stated)	12.6 µM (active)
COc1cc2c(cc1OC)CN(C(=O)c1cccc(S(=O)(=O)N3CCc4ccccc43)c1)CC2	11.2 µM (active)
COc1cc(-c2ccc(NC(=O)NC3CC3)c(OC)c2)ccc1NC(=O)NC1CC1	12.6 µM (active)
Cc1ccc(Nc2nc(=O)c3cccnc3s2)c(Br)c1	inactive
Cc1ccc(C(=O)OCc2nc(N)nc(Nc3ccccc3C)n2)cc1	12.6 µM (active)
O=C/C=C/c1c(-c2ccccc2)cc2oc3ccccc3cc1-2	inactive
Fc1cccc(CNc2ncnc3ccc(-c4ccc5c(c4)OCO5)cc23)c1	10 µM (active)
Cc1ccc(-c2csc3ncn(CC#N)c(=O)c23)cc1C	inactive
COc1ccc(-c2cc(CNC(=O)CCl)on2)cc1	1.58 µM (active)
O=C(COc1ccccc1)Nc1nnc(-c2ccc(F)cc2)o1	inactive
Cc1ccc(C(=O)NNc2c3ccccc3nc3ccccc23)cc1	15.8 µM (active)
C#Cc1ccc(CN2CCN(CCCc3ccccc3)C(CCO)C2)cc1 (configuration not stated)	11.2 µM (active)
O=C(Nc1ccncc1)c1ccc(Cl)c(S(=O)(=O)N2CCCC2)c1	11.2 µM (active)
Cc1ccc(S(=O)(=O)C2(C(=O)N3CCCCCC3)CC2)cc1	inactive
CCC(=O)N1CCc2cc(S(=O)(=O)N3CCCCCC3)ccc21	12.6 µM (active)
CC[C@H]1OC(=O)[C@H](C)[C@@H](O[C@H]2C[C@@](C)(OC)[C@@H](O)[C@H](C)O2)[C@H](C)[C@@H](O[C@@H]2O[C@H](C)C[C@H](N(C)C)[C@H]2O)[C@](C)(O)C[C@@H](C)CN(C)[C@H](C)[C@@H](O)[C@]1(C)O	14.1 µM (active)
Fc1cc2nc(-c3ccncc3)[nH]c2cc1F	10 µM (active)
CCCC1O[C@@H]2CC3C4CCC5=CC(=O)C=C[C@]5(C)C4C(OC(C)=O)C[C@]3(C)[C@]2(C(=O)COC(C)=O)O1 (some centres not stated)	7.08 µM (active)
COc1ccc(OC)c(NC(=O)c2nc(S(=O)(=O)Cc3ccccc3)ncc2Cl)c1	inactive
O=C(Nc1nc(-c2ccccn2)cs1)C1COc2ccccc2O1 (configuration not stated)	6.31 µM (active)
COc1ccc(/C=C/C(=O)c2ccc(NS(=O)(=O)c3ccc(C)cc3)cc2)cc1O	7.94 µM (active)
COc1ccc(-c2c(-c3cc(OC)cc(OC)c3)n(C)c3ccc(-c4ccc5[nH]ccc5c4)cc23)cc1	8.91 µM (active)

SMILES	Potency
CC(C)(C)c1ccc(C(=O)Nc2sc3c(c2C(=O)O)CCC3)cc1	11.2 µM (active)
Cc1[nH]c2ccccc2c1/C=N/NC(=O)CNC(=O)Cc1ccccc1	inactive
Cc1ccc(-n2nnnc2Sc2nc([N+](=O)[O-])nn2C)cc1C	3.55 µM (active)
COCCN(C(=S)Nc1ccc(OC)c(Cl)c1)C1CCN(C(C)C)CC1	14.1 µM (active)
COc1ccc(-c2c(-c3ccc(OC)c(C)c3O)n[nH]c2C)cc1	14.1 µM (active)
OC(c1cc(C(F)(F)F)nc2c(Cl)cc(Cl)cc12)C1CCCCN1 (configuration not stated)	0.0282 µM (active)
O=S(=O)(c1cccs1)N1CCC(CO)(Cc2cccc(F)c2)CC1	inactive
Cn1nnnc1Sc1ncnc2scc(-c3cccc(F)c3)c12	12.6 µM (active)
Cc1ccc2c(c1)c1c3n2CCN(C(=O)CCl)C3CCC1 (configuration not stated)	12.6 µM (active)
O=C(C[n+]1cc(Br)cc2ccccc21)c1ccccc1	10 µM (active)
CN1CCN(C(=O)CCN2C(=O)/C(=C\c3ccc(Cl)cc3)SC2=S)CC1	inactive
O=C1CN(C(=O)c2ccc(Cl)c(S(=O)(=O)N3CCc4ccccc43)c2)c2ccccc2N1	12.6 µM (active)
CCc1nc(SCC(=O)N2c3ccccc3CC2C)c2c(C)c(C)sc2n1 (configuration not stated)	11.2 µM (active)
CCOC(=O)N1CCN(C(=O)c2ccc3c(c2)N(Cc2cc(C)ccc2C)C(=O)c2ccccc2S3=O)CC1 (configuration not stated)	4.47 µM (active)
CCOC(=O)c1c(-c2ccc(C)cc2C)csc1NC(=O)CSc1nnnn1C	4.47 µM (active)
Cc1nc(-c2ccc(S(=O)(=O)N3CCCN(CCc4ccccc4)CC3)s2)cs1	10 µM (active)
COc1ccccc1NC(=O)c1ccc2nc(-c3ccccc3)c(-c3ccccc3)nc2c1	inactive
CS(=O)(=O)c1ccc(-c2nnc(NC(=O)c3ccc(S(=O)(=O)N4CCCC4)cc3)o2)cc1	14.1 µM (active)
CCc1noc(C)c1C(=O)N1CCC(CCC(=O)Nc2cccc(C)c2)CC1	11.2 µM (active)
CC(C)(C)c1cc(NC(=O)CCl)n(-c2ccccc2)n1	12.6 µM (active)
N=c1c2c(n(Cc3ccc(Cl)c(Cl)c3)c3c1CCC3)CCCC2	0.355 µM (active)
CC(C)N(c1ccccc1)c1ccc(NC(=O)CCl)cc1	11.2 µM (active)

SMILES	Potency
Cc1nn(-c2ccccc2)c(C)c1/C=N/n1c(-c2ccccc2Br)n[nH]c1=S	14.1 µM (active)
Cc1nnsc1C(=O)Nc1ccccc1	inactive
Cc1cc(C)c(OCC(O)CNC(C)(C)C)c(C)c1 (configuration not stated)	11.2 µM (active)
COC(=O)C(NC(=O)c1ccccc1C)(Nc1ncc(S(=O)(=O)c2ccc([N+](=O)[O-])cc2)s1)C(F)(F)F (configuration not stated)	7.94 µM (active)
O=C(Nn1c(COc2ccccc2)nc2ccccc2c1=O)C(Cl)(Cl)Cl	inactive
COc1cccc2sc(Nc3nnc(-c4ccc(F)cc4)o3)nc12	7.08 µM (active)
Cc1ccc2c(c1)cc(C(=O)NCc1ccccc1)n2C	inactive
COC(=O)c1ccc(CNCC(=O)Nc2ccc(C(=O)OC)cc2)cc1	inactive
CSc1ccc(CNC(=O)C(C)n2nc(C)c3c(C)n(-c4ccccc4)nc3c2=O)cc1 (configuration not stated)	14.1 µM (active)
CCc1ccc(C2c3[nH]c4ccccc4c3CCN2C(=O)c2cc(C)nn2C)cc1 (configuration not stated)	5.01 µM (active)
CC(=O)OC[C@H]1O[C@@H](n2ncc(=O)[nH]c2=O)[C@H](OC(C)=O)[C@@H]1OC(C)=O	inactive
O=C(NCc1ccccn1)c1cc(-c2ccc(-c3ccccc3)cc2)nc2ccccc12	15.8 µM (active)
Cc1cccc(-n2c(C)cc(/C=N\NC(=O)c3cccs3)c2C)c1	11.2 µM (active)
COc1ccccc1NC(=O)c1oc2ccccc2c1NC(=O)C1CC1	8.91 µM (active)
NC(=O)COc1ccc(NC(=O)CC23CC4CC(CC(C4)C2)C3)cc1	11.2 µM (active)
CCNc1nc(NCC)n2c(SCC(=O)Nc3ccccc3F)nnc2n1	12.6 µM (active)
O=C(NC1CCCCC1)N1CCN(c2ccc([N+](=O)[O-])cc2)CC1	11.2 µM (active)
Cc1ccn2c(NC3CCCC3)c(-c3ccccn3)nc2c1	7.08 µM (active)
Cc1ccc2c(CN(C)Cc3cccc(Cl)c3)cc(=O)oc2c1C	inactive

From PubChem BioAssay AID504850 (National Center for Advancing Translational Sciences (NCATS), 2011)
